Among the data in PubChem BioAssay (NCI) are growth values, retold here.

Structures are written as SMILES. This is part of a sample that, as a whole, favours compounds with a hit. Of some 83,000 tested, about 20% had one in any assay.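 The test compound was applied at a single concentration to cells in 96-well plates for 48 hours, and percent growth was recorded.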 A number with no mark means an inactive call. The source made the active and inactive calls. How the source made its calls: active means growth percent below 10; inactive means the rest.

Test systems include BT-549 breast; MDA-MB-435 melanoma; SW-620 colon; MCF7 breast; HCT-116 colon; HCC-2998 colon; KM12 colon; T-47D breast.
Assay in all cases: NCI-60 one-dose screen, 48 h (100 = growth as untreated, 0 = no growth, -100 = all killed)
What all share (conditions): 10 µM unless noted

As to `CCN(CC)S(=O)(=O)c1cccc(-c2ccc3c(NC(=O)C4CC4)n[nH]c3c2)c1`, the growth in the test on BT-549 breast is 1.05% [6.25 µM] (active); in the test on MDA-MB-435 melanoma, 7.53% [6.25 µM] (active); in the test on SW-620 colon, 26.1% [6.25 µM]; with MCF7 breast it was 6.78% [6.25 µM] (active); in the test on HCT-116 colon, 11.9% [6.25 µM]; with HCC-2998 colon, 43.9% [6.25 µM]. Also, in the test on KM12 colon, the growth was 12.6% [6.25 µM].

`c1csc(-c2c3ccc(=[N+]4CCCCC4)cc-3oc3cc(N4CCCCC4)ccc23)c1`: the growth with T-47D breast was -60.7% (active); with SW-620 colon, -76% (active); in the test with MCF7 breast, -57.2% (active); in the test on HCT-116 colon, -97.1% (active); in the test with HCC-2998 colon, -94.2% (active); with KM12 colon it was -92.9% (active).

Turning to `COc1ccc(C2c3ccc4ccccc4c3Oc3nc(C)[nH]c(=O)c32)cc1` (stereo not drawn), the growth in the test with T-47D breast was 92.2%; in the test on MDA-MB-435 melanoma, 42.4%; with SW-620 colon, 97.4%; in the test on MCF7 breast, 96.1%; with HCT-116 colon it was 107%; in the test on HCC-2998 colon it was 103%. The growth with KM12 colon was 98.6%.

In the case of `CCCCCCCOc1c(OC)cc(C2CC(=O)Nc3c2c(C)nn3-c2nc3ccccc3[nH]2)cc1OC` (stereo not drawn), the growth in the test with T-47D breast is 11.8%; with MDA-MB-435 melanoma, -27.6% (active); in the test with MCF7 breast it was 6.22% (active); in the test with HCT-116 colon, 4.4% (active); in the test on HCC-2998 colon, 79.2%; in the test on KM12 colon, 1.11% (active).

As for `CCOC(=O)c1csc(NC(=O)COc2cccc(/C=C3\Oc4cc(OC)ccc4C3=O)c2)n1`, the growth was 68.9% with T-47D breast; 90.5% in the test on MDA-MB-435 melanoma; 108% in the test with SW-620 colon; 81.1% in the test on MCF7 breast; 90.7% with HCT-116 colon; 83.9% in the test with KM12 colon.

As to `CCCCCCCCCCCC(c1ccccc1)[N+](C)(C)C` (stereo not drawn), the growth in the test with T-47D breast was 2.28% (active); in the test with MDA-MB-435 melanoma, 8.21% (active); in the test on SW-620 colon it was 41.9%; in the test with MCF7 breast it was 16.1%; with HCT-116 colon, 9.83% (active); in the test on KM12 colon, -20.7% (active).

On to `COc1cccc(-c2nn(-c3ccccc3)cc2-c2ccnc(NCCNC(=O)Nc3cccc(C(F)(F)F)c3)c2)c1`, for which the growth is 0.52% (active) with T-47D breast; 39% in the test on SW-620 colon; 15.3% with MCF7 breast; 10.5% in the test on HCT-116 colon; -47% (active) in the test with HCC-2998 colon; 2.54% (active) in the test on KM12 colon.

For the compound `COc1ccc(-c2nc3c(N)c(CO)c(C)nc3o2)cc1`, the growth in the test on T-47D breast is 90.9%; with MDA-MB-435 melanoma, 103%; in the test on SW-620 colon, 118%; in the test with MCF7 breast, 86.1%; with HCT-116 colon, 103%; with HCC-2998 colon, 87%. Also, the growth in the test on KM12 colon is 96.5%.

In the case of `Cc1ccc(S(=O)(=O)n2cc(CNc3ccc(N4CCOCC4=O)cc3)c3ccccc32)cc1`, the growth is 56.9% in the test on T-47D breast; 97% with MDA-MB-435 melanoma; 78.7% in the test on SW-620 colon; 61.9% with MCF7 breast; 76.8% with HCT-116 colon; 97.8% with HCC-2998 colon. In addition, the growth in the test with KM12 colon is 96.7%.

Regarding `O=C1Nc2ccccc2/C1=C/c1cn(C(=O)c2ccc(Cl)cc2)c2ccccc12`, the growth with BT-549 breast is 96.4%; with MDA-MB-435 melanoma, 110%; with SW-620 colon, 102%; in the test with MCF7 breast, 59.1%; with HCT-116 colon, 91.6%; in the test with KM12 colon, 40.9%.

As for `COc1ccccc1N1C(=O)/C(=C/C2=Cc3ccccc3OC2)SC1=S`, the growth with T-47D breast is 89.7%; in the test on MDA-MB-435 melanoma, 97.8%; in the test on SW-620 colon, 95.4%; in the test on MCF7 breast it was 95.5%; in the test with HCT-116 colon, 84.9%; in the test with HCC-2998 colon, 102%. For the same compound, the growth in the test on KM12 colon is 99.6%.

Turning to `CC(C)C(=O)Nc1n[nH]c2cc(-c3cccc(NS(=O)(=O)C4CC4)c3)ccc12`, the growth in the test on BT-549 breast was 42.3%; in the test on MDA-MB-435 melanoma, 12.9%; in the test on SW-620 colon, 74.5%; in the test on MCF7 breast it was 33.2%; with HCT-116 colon, 52.5%; in the test with KM12 colon, 61.3%.

In the case of `N/C(=N/N=C/c1ccccc1)N/N=C\c1ccccc1`, the growth in the test on T-47D breast was 37.6%; with MDA-MB-435 melanoma, -3.26% (active); in the test with SW-620 colon it was 33.5%; in the test with MCF7 breast it was 31.6%; with HCT-116 colon, 35.9%; with KM12 colon, 35%.

Consider `O=c1[nH]nc(-c2ccccc2)c2c(-c3ccccc3)onc12`, for which the growth is 20.1% in the test with T-47D breast; 25.6% in the test on MCF7 breast; 35.7% in the test with HCT-116 colon; 35.1% in the test with HCC-2998 colon; 29.8% in the test with KM12 colon.

For the compound `CN1CCN(CC(=O)Nc2nc(-c3cccc(NS(=O)(=O)c4cccc5c(N(C)C)cccc45)c3)cs2)CC1`, the growth is 64.3% in the test with T-47D breast; 68.4% in the test on MDA-MB-435 melanoma; 62.6% in the test on SW-620 colon; 49.9% with MCF7 breast; 88.4% in the test on HCT-116 colon; 53.6% in the test on HCC-2998 colon. Besides, the growth in the test on KM12 colon was 71.4%.

As for `COc1cc(C(=O)/C=C/c2c(C(F)(F)F)nc3sccn23)cc(OC)c1OC`, the growth with T-47D breast is -22.7% (active); in the test on MDA-MB-435 melanoma, 12.6%; in the test on SW-620 colon, -21.2% (active); in the test on MCF7 breast, 6.82% (active); with HCT-116 colon, -85.3% (active); in the test with HCC-2998 colon it was -0.607% (active). Besides, the growth with KM12 colon is -75.6% (active).

As for `Nc1nc(N)c2c(n1)NC(c1ccccc1)C1CCc3ccccc3C1=N2` (stereo not drawn), the growth is 30.7% in the test with T-47D breast; 28.4% in the test with MDA-MB-435 melanoma; 58.9% with SW-620 colon; 18.7% in the test on MCF7 breast; 26.1% in the test on HCT-116 colon; 39.1% with KM12 colon.

Take `CNC(=O)NCC1OC(n2cnc3c(NC(=O)Nc4ccccc4)ncnc32)C(O[Si](C)(C)C(C)(C)C)C1CC(=O)N(C)OC` (stereo not drawn): the growth with T-47D breast is -34% (active); in the test with MDA-MB-435 melanoma it was 7.75% (active); in the test with SW-620 colon, 23.7%; in the test on MCF7 breast, 3.29% (active); with HCT-116 colon it was 16.8%; with HCC-2998 colon it was -13.4% (active). Also, in the test on KM12 colon, the growth is 17.2%.

Turning to `C[C@H]1[C@H]2[C@H]3CC[C@@H]4[C@@]5(C)C/C(=C/c6cccnc6)C(=O)C(C)(C)[C@@H]5CC[C@@]4(C)[C@]3(C)CC[C@]23CO[C@]1(C)[C@@H](C(=O)/C=C\c1cccnc1)C3`, the growth was 24.6% with T-47D breast; -7.3% (active) with MDA-MB-435 melanoma; -26.4% (active) with SW-620 colon; 9.88% (active) with MCF7 breast; -45.6% (active) in the test on HCT-116 colon; -67.2% (active) with HCC-2998 colon. For the same compound, the growth in the test with KM12 colon was -55.6% (active).

As to `CN(C)CCNc1nc2ccccc2c2c1c1c(n2Cc2ccccc2)-c2ccccc2C1=O`, the growth with T-47D breast was -41.2% (active); in the test with MDA-MB-435 melanoma, -65.1% (active); in the test on MCF7 breast it was -93.2% (active); in the test with HCT-116 colon, -78.2% (active); in the test with HCC-2998 colon, -91.3% (active); in the test on KM12 colon, -74.6% (active).

For the compound `O=C(CCCCCCSc1nc(-c2ccccc2)cc(-c2ccc(Cl)cc2)n1)NO`, the growth in the test with T-47D breast is -13.7% (active); in the test with MDA-MB-435 melanoma, 19.4%; in the test with SW-620 colon, 11.9%; in the test with MCF7 breast, 15.9%; with HCT-116 colon it was 6.79% (active); with HCC-2998 colon it was 51.8%. Further, the growth with KM12 colon was 31.4%.

Consider `c1c[nH]c(CNC2CCCCC2)c1`, for which the growth is 105% in the test with T-47D breast; 115% in the test on MDA-MB-435 melanoma; 102% in the test with SW-620 colon; 103% in the test with MCF7 breast; 103% in the test on HCT-116 colon; 98.2% with KM12 colon.

For the compound `COc1ccc2oc3c(C)c4c(c(C)c3c2c1)C(=O)N(Cc1ccccc1)C4=O`, the growth was 95% in the test with T-47D breast; 99.2% in the test with MDA-MB-435 melanoma; 78.3% with SW-620 colon; 95.5% in the test on MCF7 breast; 65.5% in the test on HCT-116 colon; 102% in the test on HCC-2998 colon. Besides, the growth in the test on KM12 colon was 97.4%.
